According to PubChem BioAssay AID1259423 (Fisher Drug Discovery Resource Center, 2018):
Several values for one entry are separate records, joined by “and”; a condition that tells them apart may be missing. Identical values can stand only once. Among all 270,000 compounds or so, about 410 (0.15%) were called active. No stated cut-off is given here; in the data, active means activation above about 40%; inactive means the rest, inconclusive results apart. The full list was thinned out, with actives kept by preference. Where a structure was tested more than once in an assay, its records may differ in their call.

System: Aedes aegypti neuropeptide Y-like receptor 7 (NPYLR7)
Experiment: agonists of mosquito NPYLR7 receptor, primary screen, cell-based, Aedes aegypti, calcium fluorescence, mosquito biting behavior (AID 1259423);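 further: 0% = vehicle and 100% = reference agonist at the receptor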
Settings: HEK293T NPYLR7/Galpha15, GCaMP6s calcium fluorescence, at 10 µM, stronger effect = higher value
[1] = measured here: Max-Min RFU normalised activation

## CCN(CC)c1onc(-c2ccc(F)cc2)c1CN(CCOC)C(=O)Cc1ccccc1
  activation: 15% (inactive)
[1]
  activation: 16.6%

## O=C(NC1C=CS(=O)(=O)C1)c1cccc2ccnn12 (configuration not stated)
  activation: 22.3% (inactive)
[1]
  activation: 9.91%

## COc1ccccc1CNC1CC2CCC1(C)C2(C)C (configuration not stated)
  activation: 7.42% (inactive)
[1]
  activation: 2.21%

## COc1ccc(C=C2SC(=S)NC2=O)cc1OC
  activation: 1.47% (inactive)
[1]
  activation: 3.32%

## COCCNCC(=O)N(Cc1ccccc1)Cc1ccc(C)s1
  activation: -5.15% (inactive)
[1]
  activation: -13.2%

## O=P1(Nc2cc(C(F)(F)F)ccc2Cl)C=C(c2ccccc2)OC(c2ccccc2)=C1
  activation: 52.5% (active)
[1]
  activation: 88.3%

## Cc1csc(N(C)C(=O)c2cc(N3CCNC3=O)ccc2F)n1
  activation: -7.45% (inactive)
[1]
  activation: -7.61%

## COc1ccc(CN(CC(O)COCC(C)C)CC2CCCO2)cc1OC (configuration not stated)
  activation: 1.65% (inactive)
[1]
  activation: 13.2%

## COc1ccc(N2C(=O)/C(=C\c3ccc(N(C)C)cc3)SC2=S)cc1
  activation: -3.18% (inactive)
[1]
  activation: -7.36%

## CCCN(C(=O)Cn1nc(C)c2ccccc2c1=O)[C@@H]1CCCC[C@H]1O
  activation: 0.206% (inactive)
[1]
  activation: -0.142%

## CC1(C)SC2C(NC(=O)COc3ccccc3)C(=O)N2C1C(=O)O (configuration not stated)
  activation: -1.02% (inactive)
[1]
  activation: -6.97%

## O=c1oc2c(CN3CC4CC(C3)c3cccc(=O)n3C4)c(O)ccc2cc1-c1nc2ccccc2s1 (configuration not stated)
  activation: 303% (active)
[1]
  activation: 372%

## Brc1ccc(Oc2nc(N3CCCC3)nc(N3CCCC3)n2)cc1
  activation: -2.87% (inactive)
[1]
  activation: -5.23%

## Cc1ccc(CCC(=O)N2CCOC3(CNCCOC3)C2)cc1C (configuration not stated)
  activation: 5.94% (inactive)
[1]
  activation: 6.1%

## COc1ccc(C(=O)NCCn2ncc3c(=O)n(Cc4cccc(C)c4)cnc32)cc1
  activation: -1.65% (inactive)
[1]
  activation: -7.02%

## Cc1ccc(NC(=O)Cn2cnc3sc4c(c3c2=O)CCC4)c(F)c1
  activation: -14.9% (inactive)
[1]
  activation: -15.4%

## COCCNC(=S)N(CCC#N)CCN(CCC#N)C(=S)NCCOC
  activation: -2.49% (inactive)
[1]
  activation: -3.45%

## O=S(=O)(Cc1ccc(F)cc1)NCc1ccccc1OC(F)F
  activation: 1.17% (inactive)
[1]
  activation: 1.23%

## Cc1nn(-c2ccc(F)cc2F)c(C)c1CCC(=O)N1Cc2cccc3cccc(c23)C1
  activation: 4.97% (inactive)
[1]
  activation: 3.44%

## N#Cc1cc(Cl)c(Cl)cc1C#N
  activation: 9.21% (inactive)
[1]
  activation: 8.51%

## CC(C(=O)O)N1C(=O)/C(=C/c2ccc(N(C)C)cc2)SC1=S (configuration not stated)
  activation: 64.5% (active)
[1]
  activation: 54.2%

## CCCc1cc(=O)n2[nH]c(C)c(-c3cccc4ccccc34)c2n1
  activation: -15.2% (inactive)
[1]
  activation: -20.4%

## O=C1OCCN1Cc1nc(CCc2ccccc2)nn1-c1ccccn1
  activation: -2.22% (inactive)
[1]
  activation: -8.03%

## O=C(Nc1nc2c(s1)CCC2)c1cnn(Cc2ccccc2)c1
  activation: -0.747% (inactive)
[1]
  activation: -2.1%

## CC(C)CNC(=O)c1ccc2c(=O)n(Cc3ccccc3)c3nn(CC(N)=O)c(=O)n3c2c1
  activation: 2.33% (inactive)
[1]
  activation: -0.424%

## Oc1ccc(-c2onc3ccc(Cl)cc23)cc1
  activation: 112% (active)
[1]
  activation: 227%

## CC(=O)Oc1ccc(Cn2c(C)c(C(=O)NCc3ccc(C(C)C)cc3)sc2=O)cc1
  activation: -6.93% (inactive)
[1]
  activation: -8.16%

## CN(c1ccccc1)c1nnc(C(O)c2cc(F)c(F)c(F)c2)s1 (configuration not stated)
  activation: 0.561% (inactive)
[1]
  activation: -0.28%

## CC(=O)Oc1ccc(Cn2c(C)c(C(=O)NCc3ccc(C#N)cc3)sc2=O)cc1
  activation: 53.2% (active)
[1]
  activation: 43.3%

## N#C/C(=C/c1cn(-c2ccccc2)nc1-c1ccco1)c1nc2ccccc2c(=O)[nH]1
  activation: 11.8% (inactive)
[1]
  activation: 10.5%

## O=c1oc2c(Cl)cc(Cl)cc2cc1-c1nnc(Nc2ccccc2F)s1
  activation: 3.96% (inactive)
[1]
  activation: 1.58%

## CC(C)c1ccc(C2CC(c3ccccc3)=Nc3ncnn32)cc1 (configuration not stated)
  activation: 4.24% (inactive)
[1]
  activation: 2.65%

## COc1ccc(Cl)c2sc(N(CCN(C)C)C(=O)c3cc(C)n(C)n3)nc12
  activation: 1.87% (inactive)
[1]
  activation: 0.849%

## O=C(O)CCC(=O)Nc1nc2c(s1)CCCC2
  activation: 1.28% (inactive)
[1]
  activation: -0.361%

## CCN1CCN(CC(O)COc2ccc(CN3CCc4ccccc4C3)cc2OC)CC1 (configuration not stated)
  activation: 3.88% (inactive)
[1]
  activation: 3.04%

## O=C(Nc1cc(F)c(N2CCCC2)c(F)c1)C1Cc2ccccc2O1 (configuration not stated)
  activation: 2.58% (inactive)
[1]
  activation: 0.532%

## N#Cc1cc2cc(Cl)cc(Cl)c2oc1=O
  activation: 189% (active)
[1]
  activation: 162%

## CC1Cc2c(NC(=O)CSCc3ccccc3)nn(C)c2NC1=O (configuration not stated)
  activation: 3.06% (inactive)
[1]
  activation: -2.58%

## CC(C)COCC(O)CN(Cc1cccn1C)CC1CCCO1 (configuration not stated)
  activation: 43.6% (active)
[1]
  activation: 42.4%

## O=C(CCc1ccco1)N1CCc2onc(-c3ccc(C(F)(F)F)cc3)c2C1
  activation: 3.67% (inactive)
[1]
  activation: -10.1%

## COc1cc(C=C2C=c3c(O)cccc3=C2O)cc(Cl)c1O
  activation: 203% (active)
[1]
  activation: 183%

## CC[C@H]1CN(Cc2cc(Cl)cc(OC)c2OC)CC[C@@]1(C)O
  activation: -5.14% (inactive)
[1]
  activation: -11.2%

## O=C1CCCCCCCCCOCCCCCO1
  activation: 1.79% (inactive)
[1]
  activation: 0.962%

## Cc1cc(C)cc(C(O)C(F)(F)F)c1 (configuration not stated)
  activation: 4.04% (inactive) and 3.71% (inactive)
[1]
  activation: 3.27% and 11.4%

## N#CC(=C(O)CSc1ccc2c(c1)OCCO2)c1nc2ccccc2[nH]1
  activation: 5.29% (inactive)
[1]
  activation: 3.43%

## COc1ccc(CN(Cc2nc(C(=O)O)co2)C(C)c2ccccc2)c(OC)c1 (configuration not stated)
  activation: 10.6% (inactive)
[1]
  activation: 6.62%

## CC(Oc1ccccc1)C(=O)N[C@@H]1C(=O)N2[C@@H]1SC(C)(C)[C@@H]2C(=O)O (some centres not stated)
  activation: -1.06% (inactive) and 61.5% (active)
[1]
  activation: -1.47% and 49.3%

## O=C(O)c1[nH]ncc1CN1CCCC(c2[nH]ncc2Cc2ccccc2)C1 (configuration not stated)
  activation: 2.78% (inactive)
[1]
  activation: 3.74%

## O=c1c2ccccc2sn1CN1CCN(c2ccc(C(F)(F)F)cn2)CC1
  activation: 10.9% (inactive)
[1]
  activation: 3.72%

## OCc1ccc(CN2CCC(Oc3ccc(Cl)cc3)CC2)o1
  activation: 2.49% (inactive)
[1]
  activation: 0.105%

## Cc1cc(S(=O)(=O)C(CNC(=O)CC(C)(C)C)c2cccs2)ccc1F (configuration not stated)
  activation: 5.15% (inactive)
[1]
  activation: 2.88%

## COc1ccc(OCC(O)CN(Cc2cccn2C)CC2CCCO2)cc1 (configuration not stated)
  activation: 18.8% (inactive)
[1]
  activation: 19.6%

## C(=C\c1nn2c(CN3CCCCC3)nnc2s1)/c1ccccc1
  activation: 1.3% (inactive)
[1]
  activation: 0.534%

## CNC(=O)NC(=O)C(C)Sc1nnc(-c2ccco2)n1CCC(N)=O (configuration not stated)
  activation: 1.74% (inactive)
[1]
  activation: 5.62%

## N#CC1C(=N)SC(=N)C(C#N)C1c1cccc(O)c1 (configuration not stated)
  activation: 51% (active)
[1]
  activation: 53%

## COc1ccc(-n2nnc3c(N4CCN(C(=O)c5ccc(Br)o5)CC4)ncnc32)cc1
  activation: -8.62% (inactive)
[1]
  activation: -14.8%

## O=[N+]([O-])c1c(Nc2ccccc2)[nH]c2ccccc12
  activation: 15.3% (inactive)
[1]
  activation: 12.9%

## COc1ccc(C2SCCN2C(=O)c2cc3cc(Br)ccc3oc2=O)cc1 (configuration not stated)
  activation: 1.99% (inactive)
[1]
  activation: -4.59%

## CN(C)CC1(O)CCCN(C(=O)c2ccc(N3CCCC3=O)cc2)C1 (configuration not stated)
  activation: -3.42% (inactive)
[1]
  activation: -7.14%

## O=C(NCCCNC(=O)[C@H]1CCCN1C(=O)COc1ccc(Cl)cc1)c1ccc(F)cc1
  activation: -0.263% (inactive)
[1]
  activation: 6.73%

## COc1ccc(CC(=O)OCc2ccc(COC(=O)Cc3ccc(OC)c(OC)c3)cc2)cc1OC
  activation: -2.95% (inactive)
[1]
  activation: -6.45%

## N#C/C(=C\c1ccc2noc(-c3ccccc3)c2c1)C(=O)Nc1ccccc1C#N
  activation: 22.3% (inactive)
[1]
  activation: 18.1%

## O=C1Nc2ccccc2C1=NN=C(C(=O)c1ccccc1)c1ccccc1
  activation: 11.7% (inactive)
[1]
  activation: 10.9%

## CC(=O)N1CCN(C(=O)COc2c(C)cc(Br)cc2Cl)CC1
  activation: 2.73% (inactive)
[1]
  activation: 1.6%

## Nc1ccc2c3c(cccc13)C(=O)NC2=O
  activation: 147% (active)
[1]
  activation: 136%

## COc1ccc(NCc2cccc(F)c2)cc1N1CCOC1=O
  activation: 11.9% (inactive) and 1.76% (inactive)
[1]
  activation: 10.7% and -0.214%

## O=c1[nH]c(=O)n(Cc2cccc(OC(F)F)c2)cc1Cl
  activation: 0.422% (inactive) and -19.6% (inactive)
[1]
  activation: -0.254% and -21%

## COc1ccc(C(=O)Nc2cc(C(F)(F)F)ccc2Cl)cc1[N+](=O)[O-]
  activation: 1.83% (inactive)
[1]
  activation: 0.579%

## N#CC1C(=N)SC(=N)C(C#N)C1c1ccco1 (configuration not stated)
  activation: -5.34% (inactive)
[1]
  activation: -2.82%

## CC1CN(C(=O)NCC(C)N(C)c2ccccc2)CC(C)O1 (configuration not stated)
  activation: 4.84% (inactive)
[1]
  activation: 1.94%

## CC(C(=O)O)N1C(=O)/C(=C/c2ccccn2)SC1=S (configuration not stated)
  activation: -2.67% (inactive)
[1]
  activation: -6.6%

## CCC(N)(C(=O)OC)c1ccccc1 (configuration not stated)
  activation: 8.89% (inactive)
[1]
  activation: 3.04%

## COc1ccc(CCN2CCC(CN(C)C(=O)c3ccoc3)CC2)cc1
  activation: 13.3% (inactive)
[1]
  activation: 6.16%

## CCCc1nc(N2CCCN(c3ncccn3)CC2)c2cnn(C)c2n1
  activation: -2.57% (inactive)
[1]
  activation: -6.77%

## Cc1nc(N)sc1C(=O)N/N=C1\CCn2cccc21
  activation: 4.89% (inactive)
[1]
  activation: 3.57%

## Cc1nn(C)cc1N1C(=O)c2cccc3c([N+](=O)[O-])ccc(c23)C1=O
  activation: -4.56% (inactive)
[1]
  activation: -14.9%

## CCOC(=O)Nc1cc(=O)c2cc(C)ccc2o1
  activation: 0.463% (inactive)
[1]
  activation: -6.18%

## Cc1c(NC(=O)C(C)(C)c2ccccc2)cccc1C(=O)N1CCOCC1
  activation: 2.93% (inactive)
[1]
  activation: 1.78%

## COc1cccc(CN(CC(O)COCC(C)C)CC2CCCO2)c1 (configuration not stated)
  activation: 23.7% (inactive)
[1]
  activation: 17.6%

## CC(C)c1ccc(C(=O)NCc2ccccc2CS(=O)(=O)N2CCOCC2)cc1
  activation: -3.68% (inactive)
[1]
  activation: -3.21%

## COc1cc(OC)cc(C(NC(=O)Cn2ccccc2=O)c2nccn2C)c1 (configuration not stated)
  activation: 5.09% (inactive)
[1]
  activation: 2.46%
